Source: the supplement of paper PMC10646978
± gives the standard deviation.

Legend:
Conditions in all cases: modulator concentration 10 µM
[1] = system: RAW-Dual (murine macrophage reporter line); experiment: NF-kB reporter (SEAP) activity fold change vs agonist alone; higher = enhanced NF-kB activity
How it was run: (§1)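 In 384-well plates holding 50 000 RAW-Dual murine macrophage reporter cells per well, compound at 10 μM final was pre-incubated for 1 hour at 37 °C, after which a PRR agonist was added overnight. Supernatant SEAP read with QUANTI-Blue at 620 nm absorbance reported NF-κB, and Lucia luciferase read with QUANTI-Luc luminescence reported IRF. Fold change values come from dividing each reporter signal by the mean of agonist-only control wells on the same plate, averaged over replicate plates with propagated errors.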

[2] = system: RAW-Dual (murine macrophage reporter line); experiment: IRF reporter (Lucia luciferase) activity fold change vs agonist alone; higher = enhanced IRF activity
How it was run: as §1

[3] = system: RAW-Dual (murine macrophage reporter line); experiment: viability score (confluency relative to resting cells, overnight) (fraction); higher = more viable, active = viable (0.7 or more)
How it was run: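 Two confluency masks, generated with IncuCyte software over all imaged wells, were applied to IncuCyte images of RAW-Dual macrophages. The cells, in 384-well plates, had been exposed overnight to 10 μM final compound. The viability score is confluency as a fraction of resting cells, and a compound met the cutoff only with both masks above 70% of resting cells.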

[4] = agonist: CpG ODN 1826 0.5 ug/mL

Row | Structure (SMILES) | NF-kB reporter [1, 4] | NF-kB reporter ([1]; agonist: LPS 0.1 ug/mL) | NF-kB reporter ([1]; agonist: MPLA […]) | IRF reporter ([2]; agonist: 3'3'-cGAMP 10 ug/mL) | IRF reporter ([2]; agonist: LPS 0.1 ug/mL) | IRF reporter ([2]; agonist: MPLA […]) | viability score [3]
1 | CCOC(=O)c1sc(NC(=O)CSc2nc3ccccc3o2)c(C(=O)OCC)c1C | 1.01 ± 0.057 | 1.11 ± 0.09 | 1.06 ± 0.071 | 1.04 ± 0.039 | 1.3 ± 0.096 | 0.995 ± 0.12 | 0.981 (active)
2 | CCC(c1ccc(O)cc1)C(CC)c1ccc(O)cc1 (centres undefined) [Prestw-699] | 0.567 ± 0.043 | 0.883 ± 0.068 | 1.02 ± 0.1 | 0.75 ± 0.13 | 0.84 ± 0.11 | 1.06 ± 0.16 | 0.181 (inactive)
3 | CCN(CC)Cc1cc(Nc2ccnc3cc(Cl)ccc23)ccc1O.Cl.Cl | 0.199 ± 0.011 | 0.753 ± 0.073 | 0.774 ± 0.046 | 1.19 ± 0.075 | 1.03 ± 0.11 | 1.47 ± 0.16 | 0.873 (active)
4 | CCOCC(=O)Nc1nc2c(C(F)(F)F)cccc2s1 | 1.16 ± 0.067 | 0.964 ± 0.11 | 1.06 ± 0.052 | 0.969 ± 0.039 | 1.04 ± 0.048 | 1.03 ± 0.14 | 0.989 (active)
5 | CS(=O)(=O)N(CC(=O)NCC1CCCO1)c1ccc(Cl)c(C(F)(F)F)c1 (centres undefined) | 0.751 ± 0.071 | 0.821 ± 0.039 | 1.01 ± 0.09 | 0.993 ± 0.046 | 1.35 ± 0.095 | 1.52 ± 0.15 | 0.998 (active)
6 | Nc1ncnc2c1ncn2C1CC(O)C(CO)O1 (centres undefined) | 0.992 ± 0.08 | 0.875 ± 0.065 | 1.12 ± 0.11 | 1.12 ± 0.039 | 1.29 ± 0.18 | 1.35 ± 0.26 | 1.05 (active)
7 | CC(=O)N1CCN=C1SCc1cccc(C(F)(F)F)c1 | 0.767 ± 0.06 | 0.698 ± 0.059 | 0.896 ± 0.029 | 0.572 ± 0.035 | 0.912 ± 0.068 | 0.88 ± 0.08 | 0.99 (active)
8 | OCC(O)CN1CCN(c2ccccc2)CC1 (centres undefined) | 1.06 ± 0.091 | 1.03 ± 0.12 | 1.02 ± 0.039 | 1.03 ± 0.064 | 0.991 ± 0.11 | 0.982 ± 0.17 | 0.996 (active)
9 | CC(C)(C)n1cnc2cc(N=Cc3ccc(Cl)cc3)ccc21 | 1.21 ± 0.14 | 1.01 ± 0.12 | 1.4 ± 0.055 | 0.888 ± 0.059 | 0.805 ± 0.048 | 0.996 ± 0.1 | 1 (active)
10 | Cc1cc(Cl)ccc1NC(=O)c1ccc(CN2CCN(c3ccccc3)CC2)cc1 | 0.684 ± 0.053 | 0.999 ± 0.07 | 0.978 ± 0.085 | 0.803 ± 0.037 | 1.07 ± 0.069 | 1.2 ± 0.11 | 1.02 (active)
11 | O=c1[nH]nc(Br)c(=O)[nH]1 | 1.04 ± 0.082 | 1.1 ± 0.09 | 0.969 ± 0.04 | 0.993 ± 0.11 | 1.03 ± 0.057 | 1.02 ± 0.086 | 0.992 (active)
12 | CCOc1ccccc1OCCCCOc1cccc(Br)c1 | 0.728 ± 0.06 | 1.05 ± 0.075 | 0.968 ± 0.067 | 1.19 ± 0.031 | 1.49 ± 0.24 | 1.2 ± 0.2 | 1 (active)
13 | CCCCN(Cc1ccccc1)C(=O)C1CCN(Cc2c(F)cccc2Cl)CC1 | 0.378 ± 0.034 | 1.09 ± 0.09 | 0.757 ± 0.056 | 1.01 ± 0.029 | 1.69 ± 0.27 | 1.36 ± 0.25 | 0.617 (inactive)
14 | CCc1cccc2c3c([nH]c12)C(CC)(CC(=O)O)OCC3 (centres undefined) [Prestw-231] | 0.957 ± 0.25 | 0.995 ± 0.066 | 1.19 ± 0.15 | 0.926 ± 0.039 | 1.24 ± 0.15 | 1.32 ± 0.24 | 0.989 (active)
15 | CS(=O)(=O)N(Cc1ccccc1)c1ccc(C(=O)NCCSCc2ccc(Cl)cc2)cc1 | 0.924 ± 0.099 | 0.976 ± 0.062 | 1.01 ± 0.097 | 1.01 ± 0.028 | 1.54 ± 0.25 | 1.13 ± 0.14 | 1.01 (active)
16 | O=C(CSc1ccc2nc(-c3ccccc3)cn2n1)Nc1ccc(Br)cc1 | 0.931 ± 0.2 | 0.957 ± 0.077 | 0.995 ± 0.15 | 0.624 ± 0.017 | 1.21 ± 0.25 | 1.31 ± 0.23 | 0.988 (active)
17 | O=C(c1ccc(OC(F)(F)F)cc1)N1CCC(Oc2cnccn2)CC1 | 1.05 ± 0.42 | 1.23 ± 0.061 | 1.04 ± 0.066 | 0.902 ± 0.03 | 1.19 ± 0.13 | 1.28 ± 0.13 | 0.996 (active)
18 | OCCN(CCO)c1nc(N2CCCCC2)c2nc(N(CCO)CCO)nc(N3CCCCC3)c2n1 | 1.58 ± 0.22 | 1.39 ± 0.35 | 1.06 ± 0.07 | 0.502 ± 0.022 | 1.18 ± 0.18 | 1.28 ± 0.17 | 0.984 (active)
19 | CC(=O)NC(Cc1c[nH]c2ccccc12)C(=O)O (centres undefined) | 1.09 ± 0.27 | 1.09 ± 0.083 | 0.978 ± 0.063 | 0.969 ± 0.042 | 1.33 ± 0.14 | 1.3 ± 0.13 | 0.995 (active)
20 | Cc1cc(=O)n2c(-c3cccc(NC(=O)C4CCCO4)c3)csc2n1 (centres undefined) | 1.25 ± 0.072 | 1.04 ± 0.089 | 1.01 ± 0.037 | 0.973 ± 0.093 | 1.04 ± 0.11 | 0.936 ± 0.18 | 0.999 (active)
21 | NC(Cc1cc(I)c(Oc2cc(I)c(O)c(I)c2)c(I)c1)C(=O)O (centres undefined) | 0.948 ± 0.23 | 0.984 ± 0.098 | 0.94 ± 0.073 | 0.901 ± 0.036 | 1.18 ± 0.2 | 1.12 ± 0.14 | 1 (active)
22 | CCc1c(C)c2ccc(OCC(C)=O)c(C)c2oc1=O | 0.936 ± 0.21 | 0.984 ± 0.098 | 0.938 ± 0.098 | 0.942 ± 0.068 | 1.27 ± 0.3 | 1.2 ± 0.13 | 0.991 (active)
23 | CC(C(=O)O)c1ccc2c(c1)[nH]c1ccc(Cl)cc12 (centres undefined) | 0.96 ± 0.15 | 1.13 ± 0.24 | 0.879 ± 0.064 | 0.937 ± 0.054 | 1.19 ± 0.2 | 1.05 ± 0.16 | 1 (active)
24 | O=C(CCCCCN1C(=O)c2cccc3cccc(c23)C1=O)NCCCO | 0.997 ± 0.08 | 0.993 ± 0.064 | 0.919 ± 0.036 | 1.02 ± 0.14 | 1.11 ± 0.053 | 1.08 ± 0.082 | 0.993 (active)
25 | Cl.O=C1CN2Cc3c(ccc(Cl)c3Cl)NC2=N1 | 0.954 ± 0.13 | 0.963 ± 0.17 | 0.96 ± 0.077 | 0.959 ± 0.051 | 1.24 ± 0.29 | 0.993 ± 0.2 | 1.01 (active)
26 | CC[C@H](Nc1ncnc2[nH]cnc12)c1nc2cccc(F)c2c(=O)n1-c1ccccc1 | 1.18 ± 0.27 | 0.973 ± 0.11 | 1.04 ± 0.067 | 0.641 ± 0.023 | 0.763 ± 0.073 | 0.997 ± 0.18 | 0.964 (active)
27 | COC(=O)c1cccc(-c2ccc(C=NN3C(=O)C4C5C=CC(CC5)C4C3=O)o2)c1 (centres undefined) | 1.04 ± 0.1 | 1.14 ± 0.082 | 0.815 ± 0.055 | 0.867 ± 0.025 | 1.55 ± 0.22 | 1.36 ± 0.14 | 1 (active)
